This is an account of results in PubChem BioAssay AID485344 (National Center for Advancing Translational Sciences (NCATS), 2010).

SMILES strings stand for the structures. The whole screen tested about 340,000 compounds, of which about 6,900 (2%) were called active. For the sample, actives were picked, then their nearest neighbours and some compounds at random. Values without a mark were called inactive. No stated cut-off is given here; in the data, active means inhibition above about 30%; inactive means below that, where a call was filed.

Sequence of D(2) dopamine receptor (Homo sapiens) (P14416 whole entry, looked up): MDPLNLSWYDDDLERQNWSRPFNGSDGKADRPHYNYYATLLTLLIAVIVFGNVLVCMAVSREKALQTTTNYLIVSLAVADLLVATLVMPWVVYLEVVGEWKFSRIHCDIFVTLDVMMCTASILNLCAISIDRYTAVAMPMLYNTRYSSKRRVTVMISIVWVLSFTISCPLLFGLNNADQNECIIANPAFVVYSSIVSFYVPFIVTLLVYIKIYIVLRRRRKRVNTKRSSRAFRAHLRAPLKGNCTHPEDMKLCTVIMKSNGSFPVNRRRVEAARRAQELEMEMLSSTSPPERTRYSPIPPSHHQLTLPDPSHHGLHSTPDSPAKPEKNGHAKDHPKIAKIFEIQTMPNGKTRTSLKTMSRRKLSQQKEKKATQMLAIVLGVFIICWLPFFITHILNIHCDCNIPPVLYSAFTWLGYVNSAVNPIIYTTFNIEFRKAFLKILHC

This assay addresses D(2) dopamine receptor (Homo sapiens) (UniProt P14416). In words: HTS Assay for Allosteric Antagonists of the Human D2 Dopamine Receptor: Primary Screen for Antagonists. Further: 0% is about no effect. The settings on record: HEK293 TREx D2 cells, calcium flux, dopamine EC80; at 10 µM; active compounds read high. The method, boiled down:
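Measurement of antagonist activity uses fluorescent calcium dye in inducible HEK293 T-REx D2 cells: 10 s baseline, compound addition with 180 s read, EC80 dopamine addition with a further 180 s read.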
With `CC(C)c1ccc(C(=O)NCCCc2ccccc2)cc1`, the inhibition is -23.5%.

With `COc1ccc(C2CC(c3cccs3)=NN2C(=O)CSc2nncs2)cc1OC` (centres undefined), the inhibition was -4.05%. For `Cc1ccc(NC(=O)C(c2ccccc2)N2CCN(C(=O)c3ccco3)CC2)cc1` (centres undefined), the inhibition was -0.875%. For `COCCNCCOCCOc1cccc(OC)c1` the value was -3.27%; for `CSCC(=O)N1CCCC(C(=O)c2cc(F)ccc2F)C1` (centres undefined), -7.86%; for `COc1ccccc1/C=C/CN1CCC(CO)(Cc2ccccc2)CC1`, 53.2% (active). As for `Cc1cc(C)cc(-c2nnc(SCC(=O)NC3CC3)o2)c1`, the figure is 5.88%; as for `CCOC(=O)CCCN1CC(O)=C(c2nc3ccccc3s2)C1=N`, 15.9%; as for `O=c1ccc2c(-c3ccccc3S(=O)(=O)O)c3ccc(O)c(O)c3oc-2c1O`, 13.3%. As for `COCCN(CCOC)C(=S)Nc1ccccc1Cl`, the figure is 3.22%. Turning to `COc1cc(C(c2c(NC(=O)c3ccco3)sc(C)c2C)N2CCOCC2)cc(OC)c1OC` (centres undefined), the inhibition is -0.625%. As for `CCCN(C(=O)c1nc2nccc(C)n2n1)c1c(N)n(Cc2ccccc2)c(=O)[nH]c1=O`, the inhibition was 13.1%. As for `COc1ccccc1-c1oc2ccccc2c1C#CCCCCO`, the figure is 13.9%; as for `COc1ccc(C2CC(c3cccs3)=NN2C(=O)CSc2nnc(N)s2)cc1OC` (centres undefined), -3.75%.

As to `OCC1(CCc2ccccc2)CCN(Cc2ccc3nsnc3c2)CC1`, the inhibition was 36.1% (active). As for `CCCCN(C)c1ccc([N+](=O)[O-])cc1`, the figure is -0.645%.

Turning to `CCn1c(SCC(=O)NNC(=O)c2ccc(OC)cc2)nnc1C(C)C`, the inhibition was -19.3%. With `CCCn1c(N)c(C(=O)CSc2nc3ccccc3c(=O)n2-c2ccc(OC)cc2)c(=O)[nH]c1=O`, the inhibition was 33.2% (active).

Consider `CC1(C)CC(=O)C=C(c2ccc(Cl)c(C(F)(F)F)c2)C1`, for which the inhibition was 4.19%. Take `CC(C)(C)n1ncc2c(=O)n(Cc3c(Cl)cccc3Br)cnc21`: the inhibition is -6.49%.

As for `CCN(CC(=O)NCc1cccs1)C(=O)c1ccc(OC)c(S(=O)(=O)N2CCOCC2)c1`, the inhibition is 13.8%. In the case of `O=C(Nc1ccncc1)c1ccc([N+](=O)[O-])cc1Cl`, the inhibition is 0.87%.

`O=C(Nc1cccc(NC(=O)c2ccccc2[N+](=O)[O-])c1)c1ccccc1Cl`: the inhibition is 3.86%. `CC(NC(=O)c1cc(-c2ccccc2)on1)c1ccccc1` (centres undefined): the inhibition was 11.6%. Take `O=C(CSc1ncnc2sccc12)N1CCN(C(=O)c2cccs2)CC1`: the inhibition was 30%.

For the compound `Cc1noc(C)c1COc1ccc(C(=O)NCCOc2ccccc2)cc1`, the inhibition is -11%. As to `CC1CCCCC12NC(=O)N(CC(=O)OCC(=O)NCc1ccc(F)cc1)C2=O` (centres undefined), the inhibition was -29.1%. With `COc1ccc(S(=O)(=O)NCC(c2ccc(C)cc2)N2CCN(C)CC2)cc1OC` (centres undefined), the inhibition was -15.8%.

`CCOc1ncccc1C(=O)OCC(=O)Nc1cccc(S(=O)(=O)N2CCCCCC2)c1`: the inhibition is -2.34%.

On to `CCC(=O)Nc1ccc2c(c1)nc(CCN1CCN(c3ccccn3)CC1)n2C`, for which the inhibition is 57% (active).

As to `O=S(=O)(c1ccc(Br)cc1)c1nc(-c2ccccc2)oc1NCc1cccnc1`, the inhibition is 9.02%. As for `CN(C)S(=O)(=O)c1cccc(NC(=O)COc2ccc3ccccc3c2)c1`, the figure is 7.96%; as for `O=C(COC(=O)/C=C/c1ccc(OC(F)F)cc1)NC1CCCCC1`, -18.9%. On to `CCCCn1c(N)c(N(CCC(C)C)C(=O)COC(=O)c2cccnc2OCC)c(=O)[nH]c1=O`, for which the inhibition was -12.2%. With `Cc1cc(Br)ccc1NC(=S)NC1CCCC1`, the inhibition was 9.66%. For `CCCc1nnc(NC(=O)CN2C(=O)c3ccccc3S2(=O)=O)s1`, the inhibition is 2.63%. As for `CS(=O)(=O)N1CCC(C(=O)N2CCN(c3ccccc3)CC2)CC1`, the figure is 47.3% (active); as for `CCOC(=O)Cc1csc(SCC(=O)Nc2ccc(C)cc2F)n1`, 0.767%; as for `CC(=O)Nc1cccc(/C(C)=N/NC(=O)c2c(-c3ccccc3Cl)noc2C)c1`, -13%. Turning to `CCOC(=O)Nc1ccc(NC(=O)OCC)cc1`, the inhibition was 38.8% (active). As for `CC1Cc2ccccc2N1C(=O)c1cc2sccc2n1Cc1ccccc1` (centres undefined), the figure is 8.45%; as for `COc1cccc(N2CC(C(=O)Nc3c(C)cccc3C)CC2=O)c1` (centres undefined), -21.9%; as for `CC(=O)Nc1ccc(NC(=O)COC(=O)c2ccccc2C(=O)c2ccccc2)cc1`, 11.9%. In the case of `CCN1CCN(c2nc(Nc3cccc(F)c3)nc(N)c2[N+](=O)[O-])CC1`, the inhibition was 73.4% (active). With `O=C(CNC(=O)c1ccc2ccccc2c1)Nc1ncccc1O`, the inhibition is 6.52%. For `Cc1ccc(NC(=S)N(Cc2ccco2)C(C)c2cccs2)cc1` (centres undefined) the value was -6.52%. For `CC(=O)c1cccc(CN2CCC(CO)(Cc3ccccc3)CC2)c1` the value was 3.1%. For `O=C(CCNS(=O)(=O)c1ccccc1C(F)(F)F)Nc1ccncc1` the value was -6.21%; for `CCC1(C)NC(=O)N(CC(=O)N2CCN(c3cccc(Cl)c3)CC2)C1=O` (centres undefined), 22.3%; for `COC(c1ccccc1)c1nnc(CCC(=O)N2CCN(CCOc3ccccc3)CC2)o1` (centres undefined), -8.4%. With `COC(=O)C1=C(C)NC2=C(C(=O)c3ccccc32)C1c1ccc(-c2ccc(C(=O)O)cc2)o1` (centres undefined), the inhibition was 54.8% (active).

On to `Cc1nn(CCOc2ccccc2)c(=O)n1-c1ccccc1F`, for which the inhibition is 4.74%. `O=C(CN1CCC(O)(c2ccccc2)CC1)Nc1ccc2c(c1)OCCO2`: the inhibition was 94.9% (active). As for `CCCC[C@H]1COCCS(=O)(=O)N1Cc1cccc(Cl)c1`, the figure is 0.354%; as for `CC1(C)CC(=O)C=C(c2cccc3c2Oc2ccccc2S3)C1`, 2.71%.

In the case of `CCS(=O)(=O)Nc1cccc(-c2cc(-c3ccccc3)c3cc(C)ccc3n2)c1`, the inhibition is 30.3% (active). For `C#CCOCCOCCOCCNc1nc(N2CCN(C(=O)CCCCCCCCCCNC(=O)[C@H](CCCCN)n3cc(C)nn3)CC2)nc(N2CCN(C(=O)CCCCCCCCCCNC(=O)[C@H](CO)n3cc(CCCSC)nn3)CC2)n1` the value was -18.3%. `Cc1ccc2cc(CCNC(=O)c3ccc4c(c3)OCO4)c(=O)[nH]c2c1`: the inhibition was -22%. Regarding `CC(=O)c1c(C)c[nH]c1C`, the inhibition was 31.1% (active).
